This is a sample that favours compounds with a hit; in the whole collection about 3.5% have one here.
FBW7 activator = activators of human E3 ligase FBW7; AlphaScreen FBW7–phospho-cyclin E peptide binding, activator screen; normalized activity (activation), % at 26.1 µM; 650,000 compounds, 0.13% hits; AID 1259310; in the data active = normalized activity above about 1.9%;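 note: purified mutant Fbw7 with reduced substrate affinity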
GPR151 ag = activators of human GPR151; AID 1508602; 650,000 compounds, 1% hits; activation, % at 11.2 µM; PathHunter beta-arrestin GPR151 cells, luminescence; in the data active = activation above about 4.9%;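 note: 0% = median of compound wells and 100% = cells with positive control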
Target sequence (Q8TDV0 whole entry, looked up): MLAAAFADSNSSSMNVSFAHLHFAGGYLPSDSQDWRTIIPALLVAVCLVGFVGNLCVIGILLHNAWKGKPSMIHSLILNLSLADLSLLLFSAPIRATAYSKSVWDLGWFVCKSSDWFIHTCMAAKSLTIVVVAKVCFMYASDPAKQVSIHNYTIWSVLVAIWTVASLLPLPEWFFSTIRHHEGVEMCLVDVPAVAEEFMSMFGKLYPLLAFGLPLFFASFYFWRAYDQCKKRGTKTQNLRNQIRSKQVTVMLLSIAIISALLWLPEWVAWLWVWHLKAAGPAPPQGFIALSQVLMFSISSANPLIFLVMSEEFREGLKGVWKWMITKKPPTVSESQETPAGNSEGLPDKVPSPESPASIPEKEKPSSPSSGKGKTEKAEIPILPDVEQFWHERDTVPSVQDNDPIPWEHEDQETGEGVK
TEAD-YAP block = TEAD-YAP interaction inhibition | HEK-TIYL cells, TEAD-Gal4/YAP UAS-luciferase luminescence | inhibition, % at 9.12 µM | 640,000 compounds, 1.4% hits | AID 1259422; in the data active = inhibition above about 32%;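 note: 0% = median of test compound wells and 100% = reference inhibitor wells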
MITF primary = blocks human microphthalmia-associated transcription factor | AID 1259374 | 650,000 compounds, 0.91% hits | inhibition, % at 2.6 µM | AlphaScreen MITF homodimerization, bead proximity signal | O75030; in the data active = inhibition above about 50%;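 note: 0% = vehicle wells with protein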
* hit, by the source's call.

CCOC(=O)CSC1=C(C#N)C(c2ccc(F)cc2)CC(=O)N1 (stereo not drawn) was read as FBW7 activator 0, GPR151 ag -2, TEAD-YAP block 42* and MITF primary 15.
Screening COc1ccc(CSc2n[nH]c(C)n2)cc1 returned FBW7 activator 0, GPR151 ag 0, TEAD-YAP block 64* and MITF primary 7.
For Cc1cccc(NC(=O)c2sc3nc(C)cc(C)c3c2N)n1 the results were FBW7 activator 0, GPR151 ag -2, TEAD-YAP block 84* and MITF primary -14.
`COc1ccc(/C=N/NC(=O)c2cc(-c3ccc(C)o3)[nH]n2)cc1` gave FBW7 activator 0, GPR151 ag -1, TEAD-YAP block 9 and MITF primary 17.
For COc1ccc(OC)c(C2C(C#N)=C(N)N(N(C)C)C3=C2C(=O)CC(c2ccccc2)C3)c1 (stereo not drawn) the results were FBW7 activator 0, GPR151 ag -1, TEAD-YAP block 57* and MITF primary 6.
COc1ccc(C(=O)c2cc([N+](=O)[O-])ccc2N2CCN(C)CC2)cc1 was read as FBW7 activator 1, GPR151 ag -1, TEAD-YAP block 49* and MITF primary 15.
Screening O=C(NCc1ccccc1)C1CCN(C(=O)Nc2ccc(Cl)cc2)CC1 returned FBW7 activator 0, GPR151 ag 1, TEAD-YAP block -3 and MITF primary 19.
Screening COc1cc(/C(C)=N/NC(=O)c2n[nH]c3c2CCC3)ccc1O returned FBW7 activator 0, GPR151 ag 1, TEAD-YAP block 35* and MITF primary 1.
`COc1cc(NC(=O)c2ccc(-c3ccc(C(=O)N4CCN(C)CC4)cc3)s2)cc(OC)c1OC` gave FBW7 activator 0, GPR151 ag 3, TEAD-YAP block 6 and MITF primary 12.
For C=CCn1c(N)c(C(=O)NCCN2CCOCC2)c2nc3ccccc3nc21 the results were FBW7 activator 0, GPR151 ag -1, TEAD-YAP block 1 and MITF primary -14.
`CCOc1ccc(NC(=O)C2=C(C)NC(=O)NC2c2ccccc2Cl)cc1` (stereo not drawn) gave FBW7 activator 0, GPR151 ag 1, TEAD-YAP block 33* and MITF primary -13.
For CNCCCOc1c(C)cc(Cl)cc1Br the results were FBW7 activator 0, GPR151 ag -1, TEAD-YAP block -15 and MITF primary 24.
Screening Cc1cccc(C(=O)N[C@H](C(=O)Nc2nc3ccccc3[nH]2)C(C)C)c1 returned FBW7 activator 0, GPR151 ag 0, TEAD-YAP block 66* and MITF primary -11.
`O=C(Nc1ccc(Oc2cccnc2)cc1)C1CCN(Cc2cc3ccccc3o2)CC1` gave FBW7 activator 0, GPR151 ag -1, TEAD-YAP block 44* and MITF primary 12.
`CCOc1ccccc1OCC(=O)N/N=C/c1ccccc1O` gave FBW7 activator -2, GPR151 ag 0, TEAD-YAP block 59* and MITF primary -6.
Screening Cc1ccc(NC(=O)CCC(=O)OC2CCC(C(C)(C)C)CC2)cc1 (stereo not drawn) returned FBW7 activator 0, GPR151 ag 0, TEAD-YAP block 5 and MITF primary -13.
Cc1cc(C(=O)N(CCCN2CCOCC2)c2nc3ccc(Cl)cc3s2)nn1C was read as FBW7 activator 0, GPR151 ag -1, TEAD-YAP block -43 and MITF primary -32.
`COc1cc(Nc2nc(NCc3nc4ccccc4[nH]3)c3ncn(-c4ccccc4)c3n2)cc(OC)c1OC` gave FBW7 activator 0, GPR151 ag 0, TEAD-YAP block 62* and MITF primary 1.
Screening CCN(CC)S(=O)(=O)c1cc(C(=O)Oc2cccc(NC(=O)c3ccccc3Cl)c2)ccc1C returned FBW7 activator 0, GPR151 ag 0, TEAD-YAP block 55* and MITF primary 4.
Screening Oc1c(C(c2ccc(F)cc2)N2CCOCC2)ccc2cccnc12 (stereo not drawn) returned FBW7 activator -2, GPR151 ag 1, TEAD-YAP block 76* and MITF primary 27.
CCC1CCCCN1C(=O)COC(=O)/C(C#N)=C/c1ccc2c(c1)OCO2 (stereo not drawn) was read as FBW7 activator 1, GPR151 ag 0, TEAD-YAP block -2 and MITF primary 14.
Cn1c(=O)cc(N2CCCCC2)n(Cc2cccc(C(F)(F)F)c2)c1=O was read as FBW7 activator 0, GPR151 ag 1, TEAD-YAP block -9 and MITF primary 2.
`c1ccc(CNc2ncnc3ccccc23)cc1` gave FBW7 activator 0, GPR151 ag 0, TEAD-YAP block 51* and MITF primary -11.
`O=C(/C=C/c1ccco1)Nc1ccccn1` gave FBW7 activator -2, GPR151 ag -7, TEAD-YAP block 51* and MITF primary 1.
